Rpn11 block: blocks the human proteasome subunit Rpn11 | AID 588493 | inhibition, % at 20 µM | O00487 | human 26S proteasome, Ub4-pepOG fluorescence polarization; 20S core pre-blocked with epoxomicin | 0.59% of 360,000 active;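 active = inhibition at 20 µM, scaled to each plate's controls, above about 33%, limit read from the data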
Target sequence (O00487 whole entry, looked up): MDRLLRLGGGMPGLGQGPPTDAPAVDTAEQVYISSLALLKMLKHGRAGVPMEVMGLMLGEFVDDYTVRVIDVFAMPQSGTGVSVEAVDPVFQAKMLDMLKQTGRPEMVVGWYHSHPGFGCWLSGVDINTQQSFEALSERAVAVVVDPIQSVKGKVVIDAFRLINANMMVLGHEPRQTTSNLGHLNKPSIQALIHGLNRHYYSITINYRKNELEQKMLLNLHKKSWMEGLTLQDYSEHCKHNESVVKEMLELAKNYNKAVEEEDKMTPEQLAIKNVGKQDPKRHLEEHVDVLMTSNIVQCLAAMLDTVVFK
NadD inh: blocks S. aureus nicotinate mononucleotide adenylyltransferase; purified NadD enzyme, colorimetric absorbance read-out; 0.78% of 360,000 active; AID 602399; inhibition, % at 20 µM; in the data active = inhibition above about 26%
PREPL inh: inhibits the human prolyl oligopeptidase-like enzyme; Q4J6C6; recombinant PREPL, fluorescence polarization activity-based probe; inhibition, % at 5.96 µM; 0.68% of 320,000 active; in the data active = inhibition above about 43%;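 also: 0% = enzyme with DMSO and 100% = wells lacking enzyme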
PP1 inh: PP1-alpha (human) inhibition in PP5 counter-screen | AID 2235 | 0.9% of 320,000 active | purified PP1alpha, OMFP fluorescence | P62136 | inhibition, % at 6.7 µM;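 active = inhibition above the mean inhibition of all tested compounds plus 3 SD, computed separately for each screening campaign, cut at about 15% in these data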
Target sequence (P62136 whole entry, looked up): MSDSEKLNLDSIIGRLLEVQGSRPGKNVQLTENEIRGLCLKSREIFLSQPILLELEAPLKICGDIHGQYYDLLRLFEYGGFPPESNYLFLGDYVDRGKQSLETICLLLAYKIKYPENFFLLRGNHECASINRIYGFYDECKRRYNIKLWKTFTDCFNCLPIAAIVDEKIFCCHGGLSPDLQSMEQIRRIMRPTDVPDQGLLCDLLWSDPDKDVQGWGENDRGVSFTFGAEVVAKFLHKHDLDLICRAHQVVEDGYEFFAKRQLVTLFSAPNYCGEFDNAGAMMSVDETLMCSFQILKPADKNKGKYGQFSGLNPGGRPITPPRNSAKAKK
PP5 inh: inhibitors of human protein phosphatase 5 (PP5). P53041. purified PP5c, OMFP substrate fluorescence. inhibition, % at 6.7 µM. 0.18% of 320,000 active. AID 1987;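 active = inhibition above the campaign's mean inhibition across all tested compounds plus 3 SD, cut at about 9.5% in these data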;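 also: 0% = DMSO only and 100% = 100 µM cantharidin control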
PP1 inh confirm: confirmation of human PP1 phosphatase inhibitors; AID 2358; purified PP1alpha, OMFP substrate fluorescence; shares compounds with PP1 inh; inhibition, % at 6.7 µM; 52% of 1,900 active;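 active = mean PP1 inhibition above a set limit taken from the earlier primary screen, cut at about 15% in these data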
PP5 inh counter: inhibits human PP5 phosphatase in PP1 counter-screen. 4% of 1,900 active. inhibition, % at 6.7 µM. shares compounds with PP1 inh. purified PP5c, OMFP fluorescence;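 active = mean PP5 inhibition over triplicate wells above about 9.5% taken from the earlier PP1 screen, limit read from the data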
Starred values were filed as active, the others as inactive; nt = no result shown. An excerpt weighted towards active compounds, which were near 2.4% of everything screened.

SMILES	Rpn11 block	NadD inh	PREPL inh	PP1 inh	PP5 inh	PP1 inh confirm	PP5 inh counter
COc1cc(NC(C)=O)ccc1-c1cc2ccccc2oc1=O	17.2	0.4	0.7	-7.0	-0.8	nt	nt
Cc1cc(N/N=C/c2ccc(F)cc2)nc(-n2nc(C)cc2C)n1	1.7	-1.0	2.0	27.2*	2.8	35.8*	-1.0
CCOC(=O)c1c(NC(=O)C(C)OC(=O)C2=COCCO2)sc2c1CCCC2 (centres undefined)	3.0	-5.3	6.7	-1.6	2.2	nt	nt
CCn1c2ccccc2c2cc(NC(=O)CSc3nnc(-c4ccc(OC)c(OC)c4)n3N)ccc21	14.5	13.1	8.0	6.5	3.9	nt	nt
COC(=O)N/N=C/c1cc(N=Nc2ccccc2)ccc1O	-3.3	-7.6	-20.8	-4.0	0.7	nt	nt
CC(=O)Nc1nc(-c2ccc([N+](=O)[O-])cc2)cs1	-5.5	-1.4	-6.9	-2.2	-1.1	nt	nt
N#Cc1ccsc1NC(=O)COC(=O)C1=NNC(=O)CC1	1.5	12.4	16.7	18.8*	1.4	7.0	-3.9
Cc1cc(/C=N/n2cnnc2)c(C)n1-c1ccc(OCc2ccc(Cl)cc2Cl)cc1	-0.1	15.2	15.4	26.6*	2.0	42.3*	0.4
COc1ccc(CN2C(=O)c3cccnc3C2O)cc1 (centres undefined)	-13.2	8.2	8.6	34.3*	8.1	24.9*	-4.3
CCn1c(CC(=O)Nc2ccc(C)cc2)nnc1SCC(=O)N1CCOCC1	1.3	-7.7	19.3	26.4*	1.0	0.8	0.1
Cc1ccccc1Nc1nnc(SCc2nc3ccccc3c(=O)[nH]2)s1	nt	nt	-1.0	21.5*	0.6	2.3	-8.4
COc1ccc(-c2csc(NC(=O)CCN3C(=O)C4CC=CCC4C3=O)n2)cc1OC (centres undefined)	9.7	-2.9	15.3	25.6*	5.9	-3.6	-2.3
NS(=O)(=O)c1ccc(N2CCN(C(=O)C3COc4ccccc4O3)CC2)nc1 (centres undefined)	0.5	2.9	nt	nt	nt	nt	nt
Cc1ccc(C(=O)OCC(=O)c2ccc(S(=O)(=O)N3CCCCC3)cc2)o1	8.6	-2.5	-7.0	66.1*	1.8	-0.1	-2.1
CC(=O)C(/C=N/c1cc(-c2ccc(C)cc2)nn1-c1ccccc1)=C(\C)O	6.5	-0.5	2.4	0.2	-0.6	nt	nt
Cc1ccccc1OCCCN1C(=O)C(=O)c2cccc(C)c21	4.2	2.1	-15.5	21.5*	1.3	11.1	1.6
Cn1cccc1C(=O)N1CCN(S(=O)(=O)c2ccccc2)CC1	-2.5	-4.6	5.9	50.3*	0.2	-1.9	-0.2
COc1cnc(-c2ccccn2)nc1Sc1c(Cl)cccc1Cl	2.7	10.8	31.6	49.6*	4.7	40.6*	0.8
O=C(COC(=O)CNC(=O)C1CCCCC1)NCc1ccc(Cl)cc1	-2.6	-5.3	6.7	nt	nt	nt	nt
C[C@@H]1CC[C@]2(C(=O)O)CC[C@]3(C)C(=CCC4[C@]56CC[C@@](O)(OC5)C(C)(C)C6CC[C@]43C)C2[C@H]1C (some centres undefined)	1.0	4.7	-23.6	11.8	1.7	nt	nt
O=C(O)c1cc(-c2ccccc2)n(-c2ccc(Cl)cc2Cl)n1	-1.0	-2.8	-27.7	38.0*	1.5	35.7*	-2.5
CCN(C1CCCCC1)S(=O)(=O)CCNC(=O)c1ccc2c(c1)OCO2	1.9	-1.5	13.5	-2.1	1.5	nt	nt
Cc1ccccc1NS(=O)(=O)c1c(C(=O)N2CCCCCC2)c(C)n(C)c1C	6.0	-3.3	2.9	-1.2	-0.2	nt	nt
CCOC(=O)C(C)On1c(-n2nc(C)cc2C)nc2ccccc2c1=O (centres undefined)	-2.1	-1.3	-6.1	-2.3	0.2	nt	nt
Cc1ccc(C(C)C)c(OCc2ccc(C(=O)N/N=C/c3cccc(O)c3O)cc2)c1	2.3	19.2	14.8	23.2*	1.8	17.7*	-0.4
SMILES	Rpn11 block	NadD inh	PREPL inh	PP1 inh	PP5 inh	PP1 inh confirm	PP5 inh counter
CCc1nc2ccc(C(=O)NCc3ccccc3OC)cn2c1N(CC)CCOC	0.3	-5.4	nt	nt	nt	nt	nt
O=C(O)c1cc(-c2ccccc2Cl)n(-c2cccc(Cl)c2)n1	14.5	1.1	15.8	18.3*	2.1	10.8	-1.4
C#CCOCCOCCOCCNc1nc(N2CCN(C(=O)CCCCCCCCCCNC(=O)[C@H](CO)n3cc(CCCSC)nn3)CC2)nc(N2CCN(C(=O)CCCCCCCCCCNC(=O)[C@H](CO)n3cc(CCCSC)nn3)CC2)n1	-1.7	6.3	-8.4	30.4*	2.3	21.9*	3.9
CCCC[n+]1c2ccccc2cc2ccccc21	3.9	13.2	21.7	22.3*	3.0	19.1*	0.2
Brc1ccc(N/N=C(/N=Nc2nn[nH]n2)c2ccccc2)cc1	0.3	14.7	25.0	19.2*	6.1	24.2*	6.7
O=C(/C=C/c1ccc(OCCCF)cc1)Nc1ccnc(-c2cccnc2)n1	35.5	-2.1	5.8	22.0*	-1.5	22.3*	-4.4
Cc1cc(Cl)ccc1NC(=S)NCCC(c1ccccc1)c1ccccc1	-2.1	-2.4	-13.2	18.1*	-1.0	-1.7	0.7
COc1cccc(/C=N/Nc2ncnc3scc(-c4ccccc4)c23)c1O	7.5	15.5	29.3	25.9*	4.3	31.6*	6.0
O=C(CSc1nnc(-c2ccccc2F)n1C1CC1)NCc1ccco1	-2.4	-5.3	-0.7	-2.8	-0.8	nt	nt
Cc1cc(C)c2oc(C(=O)Nc3ccc(S(=O)(=O)Nc4nccs4)cc3)cc(=O)c2c1	4.0	20.8	-3.2	7.2	3.6	nt	nt
Cc1cc(/C=C2\SC(=Nc3ccccc3)NC2=O)c(C)n1-c1ccc(S(N)(=O)=O)cc1	31.9	45.8*	18.3	18.2*	3.9	7.1	0.1
O=C1C=C(c2ccc(CO)cc2)C[C@@H](c2ccc3c(c2)OCO3)C1	-4.3	-5.8	10.6	-6.1	1.9	nt	nt
Cc1ccc(Cn2nnc3c(=O)[nH]c(C4CCN(S(=O)(=O)c5cc(C)ccc5C)CC4)nc32)cc1	1.5	5.1	-1.4	27.8*	3.7	24.1*	3.6
Cn1c(NC(=O)c2ccc(S(=O)(=O)N3CCOCC3)cc2)cc(=O)n(C)c1=O	-8.5	3.1	12.5	-3.1	1.6	nt	nt
CCc1ccc([C@@H]2CC=C(C(=O)O)[C@H](c3ccc(Cl)cc3)N2S(=O)(=O)c2ccc(C)cc2)cc1	5.9	9.5	2.5	18.8*	3.4	12.3	-0.1
COc1ccccc1-c1cnc(C(O)c2ccc(CN3CCCCC3)cc2)[nH]1 (centres undefined)	-6.5	-4.8	nt	nt	nt	nt	nt
CC(=O)Nc1ccc(S(=O)(=O)N(C)CC(=O)OC(C)C(=O)NC2(C#N)CCCCC2)cc1 (centres undefined)	1.2	-0.7	nt	nt	nt	nt	nt
COC(=O)c1sc(N)c(C(=O)OC)c1COC(=O)C1CC(=O)N(Cc2ccco2)C1 (centres undefined)	18.1	-8.9	17.0	17.9*	2.0	-2.8	-2.2

High-throughput results deposited in PubChem by several laboratories.
